Screening results as filed in PubChem.
Rows were chosen to be rich in hits. Some 5.7% of all compounds tested hit in one or more screens of this group.
DRD3 antagonist – qHTS of D3 Dopamine Receptor Antagonist: qHTS; hit rate 2.5% among 360,000; D(3) dopamine receptor (Homo sapiens), P35462; max response, negative = inhibition, %; D3R cells, DiscoveRx beta-arrestin luminescence, antagonist mode; stronger effect = lower value; in the data active = max response below about -50%; inconclusive = no clear call, values can overlap the other calls; note: % is set by controls: 0 for no effect and ±100 for the full control effect
Target sequence (P35462 whole entry, looked up): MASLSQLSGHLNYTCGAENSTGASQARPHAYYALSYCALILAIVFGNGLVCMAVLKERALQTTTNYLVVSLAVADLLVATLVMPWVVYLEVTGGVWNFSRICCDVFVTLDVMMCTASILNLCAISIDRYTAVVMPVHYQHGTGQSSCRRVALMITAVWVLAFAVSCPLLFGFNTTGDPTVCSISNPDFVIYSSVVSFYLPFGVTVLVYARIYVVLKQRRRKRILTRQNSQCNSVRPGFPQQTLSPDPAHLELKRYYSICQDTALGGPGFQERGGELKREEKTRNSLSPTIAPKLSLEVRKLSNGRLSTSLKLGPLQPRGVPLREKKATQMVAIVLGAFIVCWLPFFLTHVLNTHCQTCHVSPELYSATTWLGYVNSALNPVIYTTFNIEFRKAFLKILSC
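Cells plated overnight at 1500 cells/well, then exposed to library compounds with dopamine controls for 90 minutes at 37 degrees C. DiscoveRx reagent added for 30–60 minutes at room temperature; luminescence read, quantitative HTS format.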
HEK293 tox – qHTS of GLP-1 Receptor Inverse Agonists: Cytotox Screen. HEK293 cAMP-luciferase reporter cells, luminescence, 24 h. Potency, µM (top dose mostly 38.3 µM), for inactives: top-dose activity change, negative = inhibition, most hits filed as inhibitors. hit rate 0.13% among 410,000. AID 624418, 2012;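 note: loss of luciferase light is scored as toxicity; potency is the fitted concentration of half-maximal effect; % is set by controls: 0 for no effect and ±100 for the full control effect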
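To flag toxic compounds, the library was rerun on cells for 24 hr at 37 deg C and 5% CO2. Viability-linked luminescence was captured 12 min after adding luciferase detection reagent.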
ClpP mod – qHTS Assay for Activators of ClpP; ATP-dependent Clp protease proteolytic subunit (Bacillus subtilis (strain 168)), P80244; purified B. subtilis ClpP, FRET peptide cleavage, 20 min; Potency, µM (highest dose often 57.5 µM), inactives show at the highest dose activity change, negative = active; hit rate 1.9% among 340,000; AID 651965, 2013; active = well fitted falling curve with a large enough effect; inconclusive = small, poorly fitted or top-dose-only effect; inactive = no such curve, though single readings can be large or run the other way; note: potency is the fitted concentration of half-maximal effect; the source files actives as falling curves though it sought activators and does not explain the sign; nearly all actives have a fitted effect of over 65% in size
Target sequence (P80244 whole entry, looked up): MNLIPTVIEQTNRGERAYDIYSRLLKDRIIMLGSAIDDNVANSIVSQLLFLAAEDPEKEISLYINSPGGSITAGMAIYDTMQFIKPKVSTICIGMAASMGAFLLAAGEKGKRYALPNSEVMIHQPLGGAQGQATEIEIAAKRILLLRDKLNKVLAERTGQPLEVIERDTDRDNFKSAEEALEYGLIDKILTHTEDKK
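Purified B. subtilis ClpP, 10 microg/mL final in Tris/HCl pH8 with KCl, BSA, glycerol and Tween-20, cleaved an Abz/nitrotyrosine-quenched decapeptide. Fluorescence (ex 320, em 430) was read at 0 and 20 min at room temperature. Delta was normalized to 5.8 microM ADEP and DMSO/no-enzyme controls.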
GLP-1R inv ag – qHTS of GLP-1 Receptor Inverse Agonists (Inhibition Mode); AID 624417, 2012; HEK293 GLP-1R CRE-luciferase, luminescence, 24 h; GLP-1R form is constitutively active; Glucagon-like peptide 1 receptor (Homo sapiens), P43220; Potency, µM (highest dose often 38.3 µM), without a hit: at the highest dose activity change, negative = inhibition, actives largely listed as inhibitors; hit rate 1.6% among 410,000; note: potency is the fitted concentration of half-maximal effect; % is set by controls: 0 for no effect and ±100 for the full control effect; nearly all actives have a fitted effect of over 55% in size
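Using stably transfected HEK293 (constitutively active GLP-1R, cAMP-luciferase reporter), compounds were incubated 24 hr and luciferase measured by luminescence.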
D3 ag – qHTS of D3 Dopamine Receptor Agonist: qHTS | D3R DiscoveRx beta-arrestin cells, luminescence, 90 min | D(3) dopamine receptor (Homo sapiens), P35462 | hit rate 0.58% among 410,000 | max activation, %; in the data active = max activation above about 30%; note: 0% is about no effect
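Agonist-mode cell screen: cells plated at 1500/well and incubated overnight at 37 °C, then exposed to library compounds for 90 min at 37 °C. Detection reagent was added for 30–60 min at room temperature, and luminescence was read.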
GLP1R ag – qHTS of GLP-1 Receptor Agonists; Potency, µM (titrated, usually from 45.6 µM), for the others: at the highest dose activation, hits mostly activators; AID 624172, 2012; Glucagon-like peptide 1 receptor (Homo sapiens), P43220; hit rate 0.007% among 380,000; HEK293 GLP-1R CRE-luciferase, luminescence, 4-6 h; cells express a hypersensitive GLP-1R form; note: potency is the fitted concentration of half-maximal effect; % of control where 0% means no effect
Active calls of the source: *; ? = inconclusive; . = not tested or not shown; ! = repeats disagree; [ ] = dose if it differs, or a comment. Unless noted, calls come from the whole dose curve; as a rule, active = well fitted curve in the direction sought with a large enough effect; inconclusive = small, poorly fitted or top-dose-only effect, or another doubt; inactive = no such curve, though single readings can be large; an effect the other way counts as inactive or inconclusive.

SMILES | DRD3 antagonist | HEK293 tox | ClpP mod | GLP-1R inv ag | D3 ag | GLP1R ag
CCCCCCCCCC[n+]1ccc(/C=C/c2c(C)[nH]c3ccccc23)cc1 | . | . | 0% | . | . | .
COc1cc(/C=N/NC(=O)c2ccc(Cl)cc2)ccc1OCC(=O)N1CC(C)OC(C)C1 (stereo unspecified) | -54* | 15% | -3% | -7% | -24 | 7%
CCN1CCN(c2ncc3c(n2)CCN(Cc2sccc2C)C3)CC1 | . | -7% | -9% | ? | -2 | .
CC1=CN2C(=N)/C(=C/c3ccco3)C(=O)N=C2S1 | -60* | -15% | 1% | 12% | -7 | -6%
CCn1c(O)c(N=NC(=O)CNC(=O)c2ccco2)c2ccccc21 | -2 | 2% | 1% | -14% | -3 | 8%
Cc1ccc2cc3cc(C(=O)NCc4ccco4)oc3nc2c1 | -4 | -4% | 14µM* | 23% | -3 | -8%
O=C(Nc1ccc2ccccc2c1)C(c1ccccc1)C1CCCC1 (stereo unspecified) | 27 | 2% | -13% | 5µM* | 3 | -8%
CCN(Cc1cc2cc(OC)ccc2[nH]c1=O)C(=O)c1ccncc1 | 17 | -1% | ? | -5% | 1 | -9%
CC1CN(CCOc2ccccc2C(C)C)CC(C)O1 (stereo unspecified) | -69* | 3% | 1% | -21% | -26 | -3%
O=C(O)c1ccc(/C=C(\c2nc3ccccc3[nH]2)c2nc3ccccc3s2)cc1 | -3 | -7% | . | ? | -3 | -1%
COc1cccc(-c2oc3c(c2C#CC2(N)CCCCC2)C(O)CCC3)c1 (stereo unspecified) | 2 | 21% | -9% | -30% | 2 | -3%
CCN(C)C1CN(Cc2cn(Cc3ccc(C(F)(F)F)cc3)nn2)S(=O)(=O)C1 (stereo unspecified) | 5 | 5% | -2% | 15% | -1 | 0%
Cc1cccc(/C=C/c2onc(C)c2[N+](=O)[O-])n1 | ? | ? | . | 2.8µM* | -4 | -1%
O=C(C(=O)N1CCN(c2ccccc2)CC1)c1ccco1 | 23 | -3% | 1% | 11% | 9 | .
COC(=O)c1cc(Cc2ccc(N)c(C(=O)OC)c2)ccc1N | 10 | -2% | 28µM* | -1% | 6 | 19%
CC1=C(C(=O)Nc2ccccc2C)C(c2cccnc2)n2nc(SCc3ccccc3)nc2N1 (stereo unspecified) | . | 0% | 1% | 10% | 7 | .
COc1cc(CNC(=O)c2cccc(COc3ccc(Cl)cc3)c2)cc(OC)c1 | 4 | -17% | 3% | 3.2µM* | -5 | -10%
Cc1ccc(S(=O)(=O)C2(C(=O)Nc3ccc(Br)cc3)CC2)cc1 | 4 | -25% | . | ? | -8 | 14%
COC(=O)c1ccc(C23CC4(C2)[C@H](CN(C)[C@@H]4c2ccccc2)C3c2ccc(C(F)(F)F)cc2)cc1 (stereo partly specified) | -4 | -10% | -7% | 10µM* | 2 | -4%
O=C(N/N=C\c1ccc([N+](=O)[O-])o1)c1ccc(O)cc1 | . | . | . | . | . | -3%[19.8 µM]
Cc1oc2ccc(O)c(CN3CCN(C)CC3)c2c1C(=O)Nc1cccc(Cl)c1C | . | 19% | -2% | 4% | -13 | .
Cn1c(=O)c2[nH]c(NN=Cc3cccc(Br)c3)nc2n(C)c1=O | 33 | -17% | . | ? | 4 | 9%
Cc1ccc(S(=O)(=O)N2CCN(C(=O)C3COc4ccccc4O3)CC2)cc1C (stereo unspecified) | -12 | 2% | -4% | ? | 0 | 5%
O=C(c1ccccc1)c1nc[nH]c1C(=O)Nc1ccccn1 | ? | -6% | 28µM* | 85% | 4 | 0%
COC1=CC(=O)C=C(OC)C1(O)CC(C)=O | -56* | 3% | 0% | 32% | 0 | 0%
SMILES | DRD3 antagonist | HEK293 tox | ClpP mod | GLP-1R inv ag | D3 ag | GLP1R ag
CN(C)c1nc(-c2ccccc2)nnc1C(F)(F)F | -64* | 0% | -1% | -5% | 3 | 5%
CCOC(=O)C(CCCCOc1cccc(CC)c1)C(=O)OCC | -18 | -3% | -2% | ? | 10 | 2%
O=C(CSc1nc2ccsc2c(=O)n1-c1ccc(Br)cc1)NCc1ccc(Cl)cc1 | . | 1% | -26% | 1% | -1 | 0%
O=C(Cc1cccs1)Nc1nnc(-c2ccncc2)s1 | 9 | 10% | 28µM* | 9% | 4 | -11%
Cc1ccc(-n2ncc3c(N4CCCCCC4)ncnc32)cc1C | . | 0% | -17% | ? | 19 | .
COc1ccc(NC(=O)C(Cl)=C(Cl)Cl)cn1 | 6 | -12% | . | 44% | 7 | 13%
CCOC(=O)c1cnc2c(ccc3ccccc32)c1NCCN(C)C | -23 | ? | 4% | ? | -13 | -1%
CCc1ccc2nc(N3CCN(C)CC3)c(C#N)cc2c1 | -68* | -3% | -14% | -19% | 1 | 10%
CCn1c2ccccc2c2cc(C3C(C#N)=C(C)NC(C)=C3C#N)ccc21 | 9 | -10% | 16µM* | ? | 3 | 9%
CCN(CC#CCC(O)(c1ccccc1)C1CCCC1)C(C)C (stereo unspecified) | -4 | -30% | -1% | 11µM* | -22 | -7%
COc1ccc(OC)c(CCNC(=O)c2cc3cccc4c3n2CCS4)c1 | . | -7% | 32µM* | ? | 8 | .
O=c1c2ccccc2[nH]c(=S)n1CCCN1CCC(Cc2ccccc2)CC1 | -90* | ? | 2% | ? | -17 | 4%
CN1CCC(=C(c2ccccc2)c2ccc(Br)cc2)CC1 | -99* | ? | -2% | ? | -26 | -4%
CCCNC(=O)C1(C)CCCN(Cc2ccc(Cl)cc2)C1 (stereo unspecified) | -1 | 5% | 2% | -18% | 0 | 11%
CCOc1ccccc1NC(=O)c1nc(S(=O)(=O)Cc2cccc(C)c2)ncc1Cl | -96* | 0% | -1% | 6% | -23 | -3%
C[C@@H]1CCC[C@H](C)N1 | . | . | . | . | 1 | 7%[19.8 µM]
CCCc1cc(=O)[nH]c(Nc2cc(OC)ccc2OC)n1 | -52* | -1% | ? | -9% | -23 | -2%
Cc1ccc(Nc2ncnc3c2nc2n3CCCC2)c(Br)c1 | . | 16% | -5% | -6% | -2 | .
CC(C)CN(CCCNC(=O)c1cc(-c2cccs2)nc2ccccc12)CC(C)C | . | -9% | 4% | ? | -20 | 1%
COc1cccc(NC(=O)Nc2ccc(Br)cn2)c1 | 0 | -1% | 0% | 2% | 49* | 23%
